In PMC5540273 (PLoS ONE, 2017):

Legend:
Conditions in all cases: concentration: 1 μM, replicates: in singlicate; n = 1
[1] = test system: T1, ERK5
T1 construct: gene MAPK7

[2] = test system: T2, ERK8
T2 construct: gene MAPK15

[3] = test system: ERN1
[4] = test system: T3, FAK
T3 construct: gene PTK2

[5] = test system: FER
[6] = test system: FES
[7] = test system: FGFR1
[8] = test system: FGFR2
[9] = test system: FGFR3
[10] = test system: FGFR4
[11] = test system: FGR
[12] = test system: FLT1
[13] = test system: FLT3-autoinhibited
[14] = test system: FLT3
[15] = test system: FLT4
[16] = test system: FRK
[17] = test system: FYN
[18] = test system: GAK
[19] = test system: T4, GCN2(Kin.Dom.2,S808G)
T4 construct: gene EIF2AK4

[20] = test system: GRK1
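Note: KINOMEscan kinase panel screen.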

Compound | %Inh [1] | %Inh [2] | %Inh [3] | %Inh [4] | %Inh [5] | %Inh [6] | %Inh [7] | %Inh [8] | %Inh [9] | %Inh [10] | %Inh [11] | %Inh [12] | %Inh [13] | %Inh [14] | %Inh [15] | %Inh [16] | %Inh [17] | %Inh [18] | %Inh [19] | %Inh [20]
Cc1nnc(-c2ccc3ncn(-c4ccc(S(C)=O)cc4)c3c2)o1 (stereo not shown) | 3% | 6% | 18% | 1% | 5% | 20% | 1% | 14% | 9% | 12% | 18% | 8% | 0% | 8% | 0% | 0% | 8% | 2% | 19% | 11%
C[C@@H]1CC[C@H](C(=O)NC2CCCCC2)CN1c1cc(-c2ccc3c(N)n[nH]c3c2)nc(N)n1 [GSK2291363] | 0% | 1% | 17% | 0% | 41% | 0% | 4% | 8% | 17% | 12% | 27% | 35% | 9% | 9% | 14% | 19% | 21% | 17% | 0% | 0%
COc1cc2ncn(-c3cc(OCCCc4ccccc4)c(C(N)=O)s3)c2cc1OC [GSK205189] | 0% | 3% | 0% | 0% | 10% | 0% | 0% | 9% | 16% | 0% | 21% | 23% | 0% | 5% | 0% | 0% | 24% | 66% | 0% | 5%
CCC(=O)c1c(-c2ccccc2)c2cc(Cl)ccc2c(=O)n1Cc1cc(C(=O)NC2CC2)n(C)n1 | 4% | 0% | 12% | 0% | 0% | 22% | 4% | 2% | 0% | 0% | 20% | 0% | 0% | 0% | 1% | 8% | 0% | 1% | 0% | 0%
Nc1ncnc2c1ncn2-c1cccc(F)c1 [SKF-97560] | 3% | 0% | 27% | 1% | 14% | 0% | 0% | 12% | 1% | 90.7% | 0% | 22% | 35% | 47% | 19% | 0% | 0% | 1% | 0% | 10%
COc1cc2ncn(-c3cc(OCc4ccc(S(C)(=O)=O)cc4)c(C(N)=O)s3)c2cc1OC [GW869979] | 0% | 12% | 6% | 2% | 0% | 0% | 0% | 5% | 4% | 0% | 0% | 0% | 14% | 4% | 15% | 0% | 0% | 7% | 0% | 10%
COc1cc(Nc2ccnc3ccc(C(F)(F)F)cc23)cc(OC)c1OC [GW577382] | 0% | 0% | 0% | 0% | 21% | 2% | 16% | 25% | 3% | 11% | 30% | 9% | 0% | 0% | 3% | 19% | 30% | 86% | 9% | 17%
COc1ccc(Nc2nccc(N3CCC(NS(=O)(=O)c4ccc(NC(C)=O)cc4)C3)n2)cc1 (stereo not shown) [GSK1379729] | 0% | 53% | 0% | 0% | 24% | 5% | 8% | 29% | 18% | 98.5% | 26% | 26% | 27% | 29% | 26% | 16% | 15% | 9% | 14% | 9%
Cl.NS(=O)(=O)c1cccc(Nc2cc(-c3ccc(F)cc3)n[nH]2)c1 [GW824645] | 0% | 3% | 21% | 0% | 41% | 0% | 0% | 0% | 0% | 0% | 0% | 0% | 77% | 88% | 0% | 0% | 0% | 0% | 0% | 23%
COc1cccc(C2=C(Nc3cccc(C(=O)O)c3)C(=O)NC2=O)c1 [SB-390770] | 0% | 36% | 0% | 3% | 40% | 0% | 50% | 71% | 48% | 14% | 14% | 13% | 5% | 0% | 25% | 2% | 29% | 21% | 0% | 14%
CCCNC(=O)Nc1ccc(Oc2ncnc3ccn(C)c23)cc1 | 3% | 0% | 35% | 3% | 0% | 0% | 8% | 0% | 0% | 0% | 0% | 0% | 2% | 45% | 10% | 0% | 1% | 3% | 10% | 24%
